± gives the standard deviation of the averaged measurements.

The first experiment deals with human monocyte-derived macrophages (polarized). The experiment can be described thus: cell shape (eccentricity) Z-score vs DMSO control; higher = more elongated, M2-like morphology. The conditions noted are these: 5 µM; 24 h; macrophage state: M1-polarized (IFNg + TNFa), cytokines present during treatment. The method, then: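 Primary-screen hits were rescreened on polarized hMDMs with the differentiating cytokines (IL-4 + IL-13 or IFNg + TNFa) kept in the medium during treatment with compound at 5 uM for 24 h. The eccentricity Z-score vs DMSO wells is averaged over experiments.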
Take `Cc1cc(Nc2nc(N[C@@H](C)c3ncc(F)cn3)ncc2Cl)[nH]n1`: the “cell shape (Z-score)” value came out at 10.1.
As to `Cc1cc(N2CCOCC2)cc2[nH]c(-c3c(NC[C@@H](O)c4cccc(Cl)c4)cc[nH]c3=O)nc12`, the “cell shape (Z-score)” value is 2.38.
Turning to `O=c1cc(-c2cccc3c2Sc2ccccc2S3)oc(N2CCOCC2)c1`, the “cell shape (Z-score)” value is -7.49.
On the same count and under the same terms, in the case of `C[C@]1(CO)CN(c2cc(C(=O)Nc3ccc4c(c3)-c3c(c(C(N)=O)nn3-c3ccc(F)cc3)CC4)c(Cl)cn2)C[C@@]1(C)CO` it was -7.03; in that of `COc1cc2ncn(-c3cc(OCc4ccccc4C(F)(F)F)c(C(N)=O)s3)c2cc1OC`, 13.5.
Regarding `Cc1c(C(=O)Nc2ccc(N3C[C@@H](C)O[C@@H](C)C3)nc2)cccc1-c1ccc(OC(F)(F)F)cc1`, the “cell shape (Z-score)” value worked out at 8.76.
With `O=c1ncccn1[C@@H]1O[C@H](CO)[C@@H](O)[C@H]1O`, the “cell shape (Z-score)” value was -0.513.
On the same count and under the same terms, in the case of `CC(C)n1cnc2c(NCc3ccccc3)nc(NCCO)nc21` it was 0.237.
On the same count and under the same terms, in the case of `C[C@@]1(C(=O)Nc2ccc(F)nc2)CCCN1c1nc(Nc2cc(C3CC3)n[nH]2)c2cccn2n1` it was 5.79; in that of `Nc1nc2c(ncn2COCCO)c(=O)[nH]1`, -5.79.
With `COc1c(OC)c(O)c2c(=O)c(O)c(-c3ccccc3)oc2c1OC`, the “cell shape (Z-score)” value turned out to be 5.45.
On the same count and under the same terms, in the case of `COCc1c(C(C)C)nc(C(C)C)c(/C=C/[C@@H](O)C[C@@H](O)CC(=O)O)c1-c1ccc(F)cc1` it was 9.45; in that of `C(=N\NC1=NCCN1)/c1c2ccccc2c(/C=N/NC2=NCCN2)c2ccccc12`, 33.2; in that of `CC(=Cc1ccc(C(=O)O)cc1)c1ccc2c(c1)C(C)(C)CCC2(C)C`, -2.82.
On the same count and under the same terms, in the case of `C=C1C(=O)O[C@H]2C3=C(C)C[C@H](OC(C)=O)C[C@]3(C)CC[C@@H]12` it was -1.91; in that of `CC1CNCCN1S(=O)(=O)c1cccc2cnccc12` (stereo not given), -1.72.
Regarding `CCC[C@H](N[C@@H](C)C(=O)N1[C@H](C(=O)O)C[C@@H]2CCCC[C@@H]21)C(=O)OCC`, the “cell shape (Z-score)” value is -1.48.

The experiment is the same for the next values; noted with them: 5 µM; 24 h; macrophage state: M2-polarized (IL-4 + IL-13), cytokines present during treatment.
For the compound `C=C1C(=O)O[C@H]2[C@H]1CC/C(C)=C/CC[C@@]1(C)O[C@@H]21` [Parthenolide], the “cell shape (Z-score)” value was -1.29.
On the same count and under the same terms, in the case of `COC(=O)Nc1nc2cc(Sc3ccccc3)ccc2[nH]1` [Fenbendazole] it was -14.3; in that of `CC(=O)OCCNC(=O)c1cccnc1`, 2.01.
Same read-out and setting: in the case of `O=C(Nc1ccc([N+](=O)[O-])cc1O)Nc1ccccc1Br` it was -12.2; in that of `CN1c2cc3c(cc2N=C(c2ccc(C(=O)O)cc2)c2ccccc21)C(C)(C)CCC3(C)C`, -8.56.
`CN[C@H]1CC[C@@H](c2ccc(Cl)c(Cl)c2)c2ccccc21`: the “cell shape (Z-score)” value was -4.29.
Same read-out and setting: in the case of `CC(=O)O[C@@H]1C[C@H]2C(C)(C)C(=O)C=C[C@]2(C)[C@H]2CC[C@@]3(C)[C@H](c4ccoc4)OC(=O)[C@H]4O[C@]43[C@@]21C` it was -8.96.
The same measure, in the same setting: in the case of `CC1Nc2ccc(Cl)cc2S(=O)(=O)N1` (stereo not given) it was -1.89; in that of `CCOc1nc2cccc(C(=O)OC(C)OC(=O)OC3CCCCC3)c2n1Cc1ccc(-c2ccccc2-c2nn[nH]n2)cc1` (stereo not given), -2.81.
On the same count and under the same terms, in the case of `O=c1nc2ccccc2c2n1CC(CN1CCN(c3ccccc3)CC1)N2` (stereo not given) it was -1.27; in that of `CC1=CC(=O)c2ccccc2C1=O`, -2.13.
Turning to `C#CC1(OCC(O)CN2CCN(c3cccc(C(F)(F)F)c3)CC2)CCCCC1` (stereo not given), the “cell shape (Z-score)” value came out at 3.74.
As to `CC1=CC[C@@]2(C)CC[C@@](O)(C(C)C)[C@@H]2[C@@H](O)C1`, the “cell shape (Z-score)” value was -2.34 ± 1.2.
The same measure, in the same setting: in the case of `Cc1cc2nc3c(=O)[nH]c(=O)nc-3n(C)c2cc1C=O` it was 6.26; in that of `OC(CN1CCNCC1)Cn1c2ccc(Br)cc2c2cc(Br)ccc21` (stereo not given), -13.7.
For the compound `COCCCOc1ccnc(C[S+]([O-])c2nc3ccccc3[nH]2)c1C` (stereo not given), the “cell shape (Z-score)” value was found to be 1.52.
The same measure, in the same setting: in the case of `C=C(C(=O)O)[C@@H]1CC[C@@]2(C)CC[C@H](O)[C@@]2(C(C)=O)C1` it was -6.45; in that of `OCCN(CCO)c1nc(N2CCCCC2)c2nc(N(CCO)CCO)nc(N3CCCCC3)c2n1`, 0.465.

For the origin of these results see the supplement of paper PMC7858590.
